# Assay results as given in PubChem BioAssay (EPA / NIEHS).
# “And” between values parts separate entries of the source, which are not always exact repeats. Identical values can stand only once. The source made the active and inactive calls. How the source made its calls: active means hit-call score of the fitted dose curve at least 0.9, where 1 is the maximum; inactive means score below 0.9.
# How the values were obtained:
# [1] = read-out: Monokine induced gamma interferon (MIG), CXCL9 (gene 4283); experiment: BSK_SAg_MIG: BioMAP Diversity Plus: SAg Assay for Monokine induced gamma interferon (MIG) Biomarker Activity (AID 2283092); details: primary human HUVEC with PBMC; actives raise or lower the signal
# In short: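 Measures CXCL9 protein by ELISA in a human vascular primary-cell co-culture (umbilical vein endothelium with PBMC) 24 h after chemical addition. Activity is scored up or down from the DMSO control.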
# [2] = read-out: Interleukin-8 (IL8), CXCL8 (gene 3576); experiment: BSK_SAg_IL8: BioMAP Diversity Plus: SAg Assay for Interleukin-8 (IL8) Biomarker Activity (AID 2283094); details: primary human HUVEC with PBMC; actives raise or lower the signal
# In short: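 Human umbilical vein endothelial cells co-cultured with PBMC, stimulated with superantigen; IL-8 measured by ELISA 24 h after chemical dosing. Bidirectional fitting versus DMSO; SRB staining in parallel cultures tracks cytotoxicity.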
# [3] = BSK_SAg_Proliferation: Cell Proliferation Assessment in the BioMAP Diversity Plus: SAg Assay (AID 2283095); details: primary human HUVEC with PBMC
# In short: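 Human umbilical vein endothelial cells co-cultured with PBMC; sulforhodamine B total-protein staining (0.1% SRB after 10% TCA fixation, absorbance 560 nm) at 96 h in sub-confluent culture. Fitted bidirectionally against DMSO.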
# [4] = BSK_SAg_SRB: Viability Assessment in the BioMAP Diversity Plus: SAg Assay (AID 2283096); details: primary human HUVEC with PBMC;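 further: cells read one day after compound addition; hits may be either gain or loss of signal compared with DMSO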
# In short: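 Human umbilical vein endothelial cells co-cultured with PBMC, read 24 h after compound dosing. Total protein measured by sulforhodamine B staining (0.1% SRB after 10% TCA fixation, absorbance 560 nm); bidirectional fit versus DMSO baseline.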
# [5] = BSK_SAg_PBMCCytotoxicity: PBMC Cytotoxicity Assessment in the BioMAP Diversity Plus: SAg Assay (AID 2283093); details: primary human HUVEC with PBMC;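 further: PBMC viability measured as Alamar Blue reduction fluorescence at 546/580 nm; fitted both ways against DMSO so a hit may be loss or gain of signal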;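 on AC50: PBMC superantigen activated with SEB plus TSST-1 one hour after compound addition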
# In short: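 HUVEC/PBMC co-culture; PBMC exposed to chemical 1 h before SEB and TSST-1 activation (20 ng/mL each), incubated 90 h, then Alamar Blue 6 h, fluorescence 546/580 nm. Bidirectional fit versus DMSO baseline.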
smiles,measurement,setting,value
CN(CCO)S(=O)(=O)C(F)(F)C(F)(F)C(F)(F)C(F)(F)C(F)(F)C(F)(F)C(F)(F)C(F)(F)F,outcome,[1],inactive
same,outcome,[2],inactive
same,outcome,[3],inactive
same,outcome,[4],inactive
O=C(NCc1ncc(C(F)(F)F)cc1Cl)c1c(Cl)cccc1Cl,outcome,[1],inactive
same,outcome,[5],inactive
same,outcome,[2],inactive
same,outcome,[3],inactive
same,outcome,[4],inactive
C=CC(=O)OCCC(F)(F)C(F)(F)C(F)(F)C(F)(F)C(F)(F)C(F)(F)C(F)(F)C(F)(F)F,outcome,[1],inactive
same,outcome,[5],inactive
same,outcome,[2],inactive
same,outcome,[3],inactive
same,outcome,[4],inactive
OCCN1CN(CCO)CN(CCO)C1,AC50,[1],33.1 µM (active)
same,AC50,[5],27 µM (active)
same,AC50,[2],13.1 µM (active)
same,AC50,[3],26 µM (active)
same,AC50,[4],33.4 µM (active)
O=C(CC(=O)C(F)(F)C(F)(F)C(F)(F)F)c1cccs1,AC50,[1],48.3 µM (active) and 53.4 µM (active)
same,AC50,[2],3.52 µM (active) and 10.7 µM (active)
same,AC50,[3],13.5 µM (active) and 13.3 µM (active)
same,AC50,[4],29.9 µM (active) and 48.5 µM (active)
Cc1cccc2c1ccc1ccccc12,outcome,[1],inactive
same,outcome,[2],inactive
same,outcome,[3],inactive
same,outcome,[4],inactive
CCOC(=O)CN[C@@H](C(=O)N1CC[C@H]1C(=O)NCc1ccc(/C(N)=N/O)cc1)C1CCCCC1,outcome,[1],inactive
same,outcome,[2],inactive
same,outcome,[3],inactive
same,outcome,[4],inactive
C=CC(C)(CCC=C(C)C)OC(C)=O (centres undefined),outcome,[1],inactive
same,outcome,[5],inactive
same,outcome,[2],inactive
same,outcome,[3],inactive
same,outcome,[4],inactive
CCCCCc1ccc(O)cc1,AC50,[1],36.7 µM (active)
same,AC50,[2],30.6 µM (active)
same,AC50,[3],15.3 µM (active)
same,AC50,[4],25.9 µM (active)
CS(=O)(=O)c1ccc([C@@H](CC2CCCC2)C(=O)Nc2cnccn2)cc1Cl,outcome,[1],inactive
same,outcome,[2],inactive
same,AC50,[3],15.2 µM (active)
same,outcome,[4],inactive
